# Where “and” joins values, the source holds several entries; their conditions need not be identical. Identical values can stand only once. Screen size: about 190,000 compounds; about 6,900 (3.6%) were called active. No stated cut-off is given here; in the data, active means inhibition above about 50%; inactive means the rest. For the sample, actives were picked, then their nearest neighbours and some compounds at random.
# Molecular target: Huntingtin (Homo sapiens) (UniProt P42858)
# Assay: mutant huntingtin-calmodulin interaction inhibitors – biochemical, AlphaScreen, primary screen (AID 1671202);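 further: 0% = both proteins with DMSO and 100% = one protein alone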
# Settings: AlphaScreen His-mHTT/GST-CaM binding, luminescence; at 15 µM, active compounds read high
# Sequence of Huntingtin (Homo sapiens) (P42858 whole entry, looked up, stated change not applied): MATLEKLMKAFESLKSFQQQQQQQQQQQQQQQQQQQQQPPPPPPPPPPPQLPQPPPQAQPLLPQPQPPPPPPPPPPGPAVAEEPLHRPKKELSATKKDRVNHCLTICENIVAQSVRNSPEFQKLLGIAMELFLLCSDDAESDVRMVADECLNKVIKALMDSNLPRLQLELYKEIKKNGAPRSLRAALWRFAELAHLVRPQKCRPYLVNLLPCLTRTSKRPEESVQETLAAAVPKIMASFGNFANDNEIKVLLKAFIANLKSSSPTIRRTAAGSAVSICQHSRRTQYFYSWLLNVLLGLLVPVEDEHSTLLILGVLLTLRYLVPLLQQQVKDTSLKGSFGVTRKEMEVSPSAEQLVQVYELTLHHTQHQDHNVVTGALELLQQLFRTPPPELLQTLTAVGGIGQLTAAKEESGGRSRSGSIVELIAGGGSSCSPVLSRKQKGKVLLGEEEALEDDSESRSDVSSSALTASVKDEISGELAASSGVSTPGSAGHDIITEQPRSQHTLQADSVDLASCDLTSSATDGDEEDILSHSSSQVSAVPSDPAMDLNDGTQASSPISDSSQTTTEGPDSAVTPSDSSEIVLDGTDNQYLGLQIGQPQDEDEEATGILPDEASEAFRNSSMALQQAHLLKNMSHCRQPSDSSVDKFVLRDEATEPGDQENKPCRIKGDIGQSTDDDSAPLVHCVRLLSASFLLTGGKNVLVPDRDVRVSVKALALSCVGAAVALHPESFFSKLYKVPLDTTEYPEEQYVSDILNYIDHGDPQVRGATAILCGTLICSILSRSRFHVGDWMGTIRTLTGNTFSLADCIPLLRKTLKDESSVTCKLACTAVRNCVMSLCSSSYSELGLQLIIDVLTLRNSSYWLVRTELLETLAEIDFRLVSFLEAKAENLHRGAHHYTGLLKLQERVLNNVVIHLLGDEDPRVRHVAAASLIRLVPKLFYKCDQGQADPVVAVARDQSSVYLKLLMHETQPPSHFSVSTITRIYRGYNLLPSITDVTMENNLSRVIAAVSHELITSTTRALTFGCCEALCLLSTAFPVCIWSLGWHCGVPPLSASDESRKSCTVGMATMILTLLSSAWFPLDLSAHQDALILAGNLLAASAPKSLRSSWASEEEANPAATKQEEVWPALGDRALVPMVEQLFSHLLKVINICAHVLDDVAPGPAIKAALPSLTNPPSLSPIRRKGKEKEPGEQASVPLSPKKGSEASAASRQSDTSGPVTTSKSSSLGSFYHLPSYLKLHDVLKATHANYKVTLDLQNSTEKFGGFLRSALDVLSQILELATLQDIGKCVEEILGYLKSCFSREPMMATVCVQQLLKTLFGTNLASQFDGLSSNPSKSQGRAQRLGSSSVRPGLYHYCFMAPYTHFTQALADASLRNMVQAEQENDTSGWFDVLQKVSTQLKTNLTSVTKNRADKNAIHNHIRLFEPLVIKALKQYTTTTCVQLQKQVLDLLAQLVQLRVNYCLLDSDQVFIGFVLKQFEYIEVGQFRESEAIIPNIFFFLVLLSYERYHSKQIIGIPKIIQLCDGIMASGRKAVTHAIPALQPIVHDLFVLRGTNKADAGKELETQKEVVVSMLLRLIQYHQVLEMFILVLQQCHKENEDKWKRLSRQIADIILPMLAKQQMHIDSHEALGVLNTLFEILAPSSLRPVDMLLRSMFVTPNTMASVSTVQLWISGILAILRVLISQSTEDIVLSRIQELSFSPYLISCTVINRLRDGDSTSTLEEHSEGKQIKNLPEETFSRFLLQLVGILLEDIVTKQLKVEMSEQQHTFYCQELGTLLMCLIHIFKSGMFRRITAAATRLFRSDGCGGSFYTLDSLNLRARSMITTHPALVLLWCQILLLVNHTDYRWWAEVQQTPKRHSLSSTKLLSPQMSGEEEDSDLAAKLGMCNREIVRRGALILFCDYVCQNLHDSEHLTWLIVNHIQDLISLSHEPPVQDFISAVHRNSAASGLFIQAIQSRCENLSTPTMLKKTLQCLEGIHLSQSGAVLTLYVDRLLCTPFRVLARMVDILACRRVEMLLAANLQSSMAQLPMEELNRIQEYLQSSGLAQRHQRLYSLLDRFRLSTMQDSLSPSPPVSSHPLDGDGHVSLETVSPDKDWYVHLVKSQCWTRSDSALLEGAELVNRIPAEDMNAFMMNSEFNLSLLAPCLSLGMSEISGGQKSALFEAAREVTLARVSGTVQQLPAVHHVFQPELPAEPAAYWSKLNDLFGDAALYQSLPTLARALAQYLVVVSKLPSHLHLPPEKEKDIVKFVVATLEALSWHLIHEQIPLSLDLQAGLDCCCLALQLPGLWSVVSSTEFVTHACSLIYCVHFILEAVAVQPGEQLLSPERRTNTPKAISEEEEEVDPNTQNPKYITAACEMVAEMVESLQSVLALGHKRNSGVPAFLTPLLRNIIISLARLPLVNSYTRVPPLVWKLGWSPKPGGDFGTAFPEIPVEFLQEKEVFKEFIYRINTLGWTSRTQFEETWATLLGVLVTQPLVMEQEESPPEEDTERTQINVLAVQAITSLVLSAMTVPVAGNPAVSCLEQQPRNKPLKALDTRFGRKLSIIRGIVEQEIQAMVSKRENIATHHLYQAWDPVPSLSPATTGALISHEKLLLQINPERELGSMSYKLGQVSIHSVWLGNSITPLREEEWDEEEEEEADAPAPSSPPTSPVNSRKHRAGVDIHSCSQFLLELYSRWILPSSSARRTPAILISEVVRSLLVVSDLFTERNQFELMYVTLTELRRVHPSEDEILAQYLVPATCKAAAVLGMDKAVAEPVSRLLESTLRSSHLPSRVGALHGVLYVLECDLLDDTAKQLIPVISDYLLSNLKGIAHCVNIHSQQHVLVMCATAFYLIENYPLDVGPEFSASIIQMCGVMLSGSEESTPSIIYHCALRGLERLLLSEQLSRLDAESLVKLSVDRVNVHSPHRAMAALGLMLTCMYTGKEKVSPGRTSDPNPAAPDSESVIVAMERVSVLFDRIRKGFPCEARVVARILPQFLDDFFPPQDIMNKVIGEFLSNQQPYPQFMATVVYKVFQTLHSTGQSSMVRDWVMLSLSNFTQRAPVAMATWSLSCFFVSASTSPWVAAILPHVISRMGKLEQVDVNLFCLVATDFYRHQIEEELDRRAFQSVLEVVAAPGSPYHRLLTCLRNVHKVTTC
row,Compound,inhibition
1,COc1cc(CN2CCC(O)CC2)ccc1OCc1ccccc1,-5.7% (inactive)
2,O=C1C2C(C(=O)N1c1cc([N+](=O)[O-])ccc1Cl)C1C=CC2C12CC2 (stereo not given),4% (inactive)
3,COc1ccccc1N1CCN(C(=O)c2cc(-c3ccc(Cl)c(Cl)c3)on2)CC1,-3% (inactive)
4,c1ccc(CN=C2Nc3ccccc3NC23CCCNC3)cc1 (stereo not given),25.7% (inactive)
5,Cc1nn(-c2ccccc2)c(Cl)c1C(=O)N1CCOCC1,1% (inactive)
6,O[C@H]1CN(Cc2cccs2)[C@@H](c2ccc(Cl)cc2)C[C@@H]1n1cc(C2CC2)nn1,98.3% (active)
7,CCCCC[C@H](C)N1C[C@@H](COCc2ccccc2)Oc2cc(N3CCC[C@@H]3CO)ccc2S1(=O)=O,3.5% (inactive)
8,CCN(CC)c1ncc2c(n1)CCC(C(=O)N(C)c1ccc(C)c(C)c1)C2 (stereo not given),25.8% (inactive)
9,O=[N+]([O-])c1cccc(C=Nc2ccc3nc(-c4cccc(F)c4)oc3c2)c1O,1% (inactive)
10,C=CCn1c(SC(CCO)C(=O)N2CCCCC2)nc2sc3c(c2c1=O)CCCC3 (stereo not given),35.2% (inactive)
11,N#Cc1ccc(C(=O)NCc2[nH]nc3ccccc23)cc1,64.3% (active)
12,N#Cc1c(-c2ccco2)cc(C2CC2)nc1SCc1ccccc1,-5% (inactive)
13,C[C@H]1CCC(=O)N([C@H](CSc2ccccc2)Cc2ccccc2)CC1,-8.3% (inactive)
14,COc1ccccc1NC(=O)c1c(NCc2ccncc2)sc2c1CCCC2,65% (active)
15,COc1cccc(C=C2Oc3cc(OCC(=O)NN)ccc3C2=O)c1OC,4.1% (inactive)
16,O=C1c2ccccc2C(=O)c2c(NC3CCCCC3)cccc21,73% (active)
17,COc1cccc(C2CC(c3ccc(C)cc3C)=NC3(CCN(C(C)=O)CC3)N2)c1O (stereo not given),7.51% (inactive)
18,CC1CCc2nn(CC(=O)Nc3ccccc3Cl)c(=O)cc2C1 (stereo not given),0.27% (inactive)
19,O=C1CN(C(=O)c2ccccc2F)C(c2ccc(F)cc2)c2cc(F)ccc2N1 (stereo not given),-4% (inactive)
20,CCOC(=O)C1CCN(C(=O)CCN2C(=O)c3ccccc3S2(=O)=O)CC1,-1.8% (inactive)
21,Cc1cc(C(=O)N2CC(C(=O)N3CCN(c4ccc(Cl)c(Cl)c4)CC3)C2)no1,66.7% (active)
22,CCOC(=O)c1c(NC(=O)c2ccc([N+](=O)[O-])s2)sc2c1CCCC2,-0.8% (inactive)
23,NS(=O)(=O)c1ccc(NC(=O)CSc2nc3sc4c(c3c(=O)[nH]2)CCC4)cc1,5% (inactive)
24,CCCNC(=O)C1CCN(Cc2c(C)n(CC)c3ccccc23)CC1,7.5% (inactive)

row,Compound,inhibition
1,O=C(c1cn2cc(-c3ccc(F)c(Cl)c3)ccc2n1)N1CCOCC1,16.9% (inactive)
2,COc1ccc2nc(SCC(=O)NCc3cccs3)[nH]c2c1,-2% (inactive)
3,Cc1ccc(NC(=O)c2ccc(Cl)c(Cl)c2)nc1,-13.9% (inactive) and -7% (inactive)
4,CCOC(=O)C1CCc2sc(NC(=O)Cn3nc(C)cc3C)nc21 (stereo not given),-9.9% (inactive)
5,CC1=NOC(=O)/C1=C/c1ccc(-c2cc(Cl)ccc2Cl)o1,-2% (inactive)
6,COc1ccccc1Nc1cc(C)nc2ccc(Cl)cc12,0% (inactive)
7,O=C(c1ccc2nc3ccc(Cl)cc3c(=O)n2c1)N1CCN(c2cccc(Cl)c2)CC1,6% (inactive)
8,COc1ccc(C(=O)NC(C)c2ccccc2)cc1OC (stereo not given),-4.5% (inactive)
9,COc1ccc(C2=NN(C(=O)CCC(=O)O)C(c3ccc(F)cc3)C2)cc1OC (stereo not given),-2.9% (inactive)
10,COc1ccccc1CCC(=O)N1CCCn2nc(-c3cccc(C)c3)cc2C1,68.3% (active)
11,COc1cc(/C=C2/SC(=O)NC2=O)cc(Br)c1O,7% (inactive)
12,O=C(c1ccncc1)N1N=C(c2ccc(Cl)cc2)CC1(O)C(F)(F)F (stereo not given),58% (active)
13,O=C(CN1C(=O)C(c2ccccc2)=NC12CCCCC2)Nc1ccc(Cl)cc1,50.9% (active)
14,Cc1c(C)n(Cc2ccccc2)c2ccc(C(=O)N3CCN(C(=O)c4ccccc4)CC3)cc12,99% (active)
15,Nc1ncnc(N2CCN(c3ccccc3)CC2)c1[N+](=O)[O-],7% (inactive)
16,CC1=C(C#N)C(=O)NC(=O)/C1=C\c1ccc(-c2cccc(Cl)c2)o1,37% (inactive)
17,CCOc1ccc(CN2C(=O)CCC2(C)C(=O)NC2CCCC(C)C2C)cc1 (stereo not given),-9% (inactive)
18,CC(C)NC(=O)N1CCc2[nH]cnc2C1c1ccccn1 (stereo not given),83.5% (active)
19,Cc1ccc(Cc2c(C)nc(C)nc2N2CCN(C(=O)c3ccccc3)CC2)cc1,11.3% (inactive)
20,Cn1nc(COc2ccc(F)cc2)c2c1CCN(C(=O)Nc1ccc(F)cc1)C2,80% (active)
21,O=C(NCCN1CCOCC1)Nc1ccccc1F,-6.5% (inactive)
22,OC(COCC12CC3CC(CC(C3)C1)C2)CN1CCc2ccccc2C1 (stereo not given),35.2% (inactive)
23,Cc1ccc(OCC(O)CN2CCCC2)cc1C (stereo not given),1.8% (inactive)
24,O=S(=O)(c1cc(Br)ccc1Br)N1CCOCC1,-4% (inactive)

row,Compound,inhibition
1,COc1ccc(C(=O)N2CCC(c3nc(C(=O)N4CCSCC4)c(C)o3)CC2)cc1F,5.94% (inactive)
2,Cc1nnc2ccc(NC(=O)NCc3ccc(F)cc3)cn12,-6.1% (inactive)
3,O=c1[nH]c(C=C2C=Nc3ccc(Br)cc32)c(O)n1Cc1ccc(Br)cc1,93% (active)
4,CCn1nnc2c(N3CCN(C(=O)Nc4ccccc4C(F)(F)F)CC3)ncnc21,-3.4% (inactive)
5,O=C(Nc1ccc2c(c1)CCC2)C1CC(=O)N(CCc2c[nH]c3ccc(F)cc23)C1 (stereo not given),53.7% (active)
6,Cc1ccccc1N1CCN(C(=O)Cc2cn(C)c3ncccc23)CC1,10.1% (inactive)
7,CC1=NN2C(C1)c1ccccc1OC2c1ccc(Cl)cc1 (stereo not given),-1% (inactive)
8,COc1cccc(/C=C(\C#N)c2nc3ccc(C)cc3[nH]2)c1OC,6.1% (inactive)
9,COCCN=C1Nc2ccccc2CNC12CCN(C(=O)c1cccc(C(F)(F)F)c1)C2 (stereo not given),18.7% (inactive)
10,CCNc1nccc(N2CCC(CC(=O)NCc3cccc(Cl)c3)CC2)n1,7.56% (inactive)
11,O=C(C1CCCN(Cc2c[nH]c3ccccc23)C1)N1CCCCCC1 (stereo not given),11.1% (inactive)
12,Cc1ccc(SCC(=O)N2CCN(C)CC2)cc1,0.5% (inactive)
13,COc1ccc(C2=NN(C(=O)CN3CCN(C)CC3)C(c3ccccc3C)C2)cc1 (stereo not given),42% (inactive)
14,COc1cccc(CC(=O)N2CCCC2c2cc(C)on2)c1 (stereo not given),-5.74% (inactive)
15,CC(C)c1ccc(C2N3CC4(C)CN2CC(C)(C3)C4O)cc1 (stereo not given),-5% (inactive) and 3.2% (inactive)
16,COc1ccc(-c2cn3ccn(-c4ccc(F)c(Cl)c4)c(=O)c3n2)cc1OC,-2.4% (inactive)
17,CN(C)c1ccc(-c2ccc3nc(C(=O)N4CCCC4)cn3c2)cc1,97.2% (active)
18,c1ccc(Nc2nc(-c3ccncc3)cs2)nc1,18% (inactive)
19,O=C(NCC1CCCO1)N1CCc2nc3cc(-c4ccccc4Cl)[nH]n3c(=O)c2C1 (stereo not given),5.22% (inactive)
20,Cc1ccc(NC(=O)Cn2cccc2-c2nnc(C3CCC3)o2)cc1,12.1% (inactive)
21,O=C(CSc1nc(CC(=O)NCc2cccs2)cc(=O)[nH]1)NCc1ccco1,100% (active)
22,O=C1NC(=O)/C(=C\c2ccc(OCc3ccc([N+](=O)[O-])cc3)c(Br)c2)N1,10% (inactive)
23,COc1ccc(Br)cc1C(=O)Nc1cc2cccc([N+](=O)[O-])c2oc1=O,-7% (inactive)
24,CN(C)C(=O)c1cc2c(s1)CCC(C(=O)NCc1ccccc1Cl)C2 (stereo not given),3.06% (inactive)

row,Compound,inhibition
1,COc1ccc(C2C(C#N)=C(N)N(c3ccccc3[N+](=O)[O-])C3=C2C(=O)CCC3)cc1 (stereo not given),21% (inactive)
2,CCOC(=O)Nc1ccc2c(c1)CN(C(=O)c1cccs1)CC2,2.5% (inactive)
3,COc1cccc(N2C(=O)C3CCCN3C2c2ccc(F)cc2)c1 (stereo not given),5.08% (inactive)
4,O=C(NC1CC2CC1N(C(=O)c1cccc(C(F)(F)F)c1)C2)c1cccs1 (stereo not given),0.72% (inactive)
5,COc1ccccc1OCCNC(=O)CSc1ccc(C(F)(F)F)cc1[N+](=O)[O-],2% (inactive)
6,CCN1c2ccc(C)cc2C(=O)NC12CCN(C(=O)c1cccc(C)c1)CC2,-2.5% (inactive)
7,COc1ccc(C2=NC(c3ccncc3)=Nc3ccc(Br)cc3N2)cc1,50.3% (active)
8,O=C(CSc1nc2[nH]ncc2c(=O)n1-c1ccccc1)NCc1cccc(Cl)c1,8% (inactive)
9,O=C(c1ccco1)N1CCCC(c2nncn2-c2ccccc2)C1 (stereo not given),8.27% (inactive)
10,O=C1OC(c2cccc(F)c2)=N/C1=C\c1ccc(Br)cc1,-1% (inactive)
11,COc1ccccc1C1=NN(C(=O)CN2CCCCC2)C(c2ccc(C)cc2)C1 (stereo not given),8.3% (inactive)
12,O=c1[nH]c(/C=C/c2cccc(Br)c2)nc2ccccc12,-5.1% (inactive)
13,Cc1cc(SCC(=O)NCc2ccc3c(c2)OCO3)nc2ccccc12,-10.7% (inactive)
14,O=C(C1CCCC1)N1CCN(Cc2noc(-c3cccc4ccccc34)n2)CC1,19.3% (inactive)
15,COc1ccc(C2CC(C(F)(F)F)n3ncc(C(=O)NC45CC6CC(CC(C6)C4)C5)c3N2)cc1 (stereo not given),6% (inactive)
16,O=S(=O)(Nc1ccc(Cl)cc1F)c1c[nH]c2ncccc12,71.8% (active)
17,CC(C)NC(=O)c1cn(-c2ccc(F)cc2)nn1,3.4% (inactive)
18,O=C(Nc1ccccc1-c1nc2ccccc2[nH]1)c1ccccc1Cl,45.7% (inactive)
19,CSc1ccc(N2CC(c3nnc(NC(=O)Cc4ccccc4C)o3)CC2=O)cc1 (stereo not given),68.1% (active)
20,N#CCOc1ccc2c(=O)c(-c3ccccc3)coc2c1,-3% (inactive)
21,O=C(OCc1cn([C@@H]2C[C@H](c3ccc(Cl)cc3)N(Cc3cccs3)C[C@H]2O)nn1)c1ccccc1,2.5% (inactive)
22,COC(=O)c1ccc(Oc2coc3c4c(ccc3c2=O)OCN(c2ccc(OC)cc2OC)C4)cc1,54.7% (active)
23,Cc1ccc(CNC(=O)CCC(=O)N2CCCn3nc(C)cc32)cc1,1.63% (inactive)

# Source: PubChem BioAssay AID1671202 (University of Kansas High Throughput Screening Laboratory, 2021)
